Source: PubChem (National Center for Advancing Translational Sciences (NCATS))
HT1080NT lethal = kills 2HG-producing HT-1080-NT fibrosarcoma cells; HT-1080-NT fibrosarcoma viability, CellTiter-Glo ATP luminescence, 48 h; Potency, µM (titrated, usually from 46.1 µM), most hits filed as cytotoxic; 1.6% of 360,000 active; AID 686970;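 note: NT is the 2HG producing partner of a matched IDH1 knockdown line; nearly all actives have a fitted effect of over 55% in size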
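Toxicity toward the 2HG-producing NT line was scored as %Activity, normalised to DMSO and no-cell wells, from CellTiter-Glo luminescence after 48 hours' treatment.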
IL1B secr inh = blocks inflammasome-driven IL-1 beta release | 4.7% of 360,000 active | THP-1 LPS/ATP IL-1B secretion, AlphaLISA, 16 h; stronger effect = lower value | activity change, % at 57.5 µM | AID 743279; in the data active = activity change below about -50%; inconclusive = mostly about -30% to -49%
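Secreted IL-1B measured by AlphaLISA bead assay after 16 h compound exposure of THP-1 cells; compounds (final up to 57.5 uM) added 1 h before LPS (250 ng/mL) and ATP (1.25 mM) stimulation; lower signal means less secretion.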
TDP1 cell noCPT = qHTS for Inhibitors of human tyrosyl-DNA phosphodiesterase 1 (TDP1): qHTS in cells in absence of CPT. DT40 Tdp1-/- hTDP1 cells, no CPT, ATP luminescence, 48 h. Potency, µM (top dose mostly 46.2 µM), usual class: inhibitors. 15% of 420,000 active; note: nearly all actives have a fitted effect of over 55% in size
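Readout: luminescence from CellTiter-Glo after 30 min in the dark at RT. Cells: DT40 Tdp1-/- with stable hTDP1, 400/well. Exposure: compounds alone, ≥48 hr, 37 °C.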
HT1080 IDH1KD tx = kills HT-1080 cells with IDH1 knockdown. 2% of 360,000 active. AID 686971. Potency, µM (series often up to 46.1 µM), usual class: cytotoxic. HT-1080 IDH1 knockdown viability, ATP luminescence, 48 h
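CellTiter-Glo luminescence after 48 h compound exposure at 37 degrees C of IDH1-knockdown HT-1080 cells in 5% FBS RPMI. %Activity scaled between DMSO wells and cell-free media wells, with curves fitted and assigned curve classes.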
DT40 TDP1 CPT = DT40-hTDP1 cell growth loss with CPT. chicken DT40 Tdp1-/-;hTDP1 cells + 20 nM CPT, ATP luminescence, 48 h. Potency, µM (titrated, usually from 46.2 µM), actives largely listed as inhibitors. 12% of 420,000 active; note: nearly all actives have a fitted effect of over 55% in size
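Chicken DT40 Tdp1-/- cells complemented with human TDP1, 400 cells/well, exposed to compounds plus 20 nM camptothecin for at least 48 h at 37 C; viability read as ATP content by CellTiter-Glo luminescence.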
Numbers stand for hits; 0 = inactive; ? = inconclusive; - = no result shown; ! = not active in a repeat; [ ] = remark or other dose. Only some compounds are listed: those with a hit (about 19% of all), similar ones and a draw of the others. Unless noted, calls come from the whole dose curve; as a rule, active = well fitted curve in the direction sought with a large enough effect; inconclusive = small, poorly fitted or top-dose-only effect, or another doubt; inactive = no such curve, though single readings can be large; an effect the other way counts as inactive or inconclusive.

SMILES	HT1080NT lethal	IL1B secr inh	TDP1 cell noCPT	HT1080 IDH1KD tx	DT40 TDP1 CPT
Cc1ccc2nc(-c3ccco3)c(CC3CCCCC3)n2c1	?	0	10µM	?	13µM
CN1C(C(=O)NCc2ccccc2)CC2Cn3c(nc4cc5ccccc5cc43)C21 (centres undefined)	0	0	?	0	0
CCOC(=O)c1c(-c2ccccc2)[nH]c2ccc(O)cc12	0	-55	?	0	0
O=C(CCCN1C(=O)/C(=C\c2ccccc2)SC1=S)N1CCOCC1	0	-83.9	?	?	23.1µM
O=C(NCc1ccc(Cl)cc1)C1CC(O)CN1S(=O)(=O)c1ccc(Cl)cc1 (centres undefined)	0	0	0	0	0
CCOc1ccccc1NC(=O)c1ccccc1-c1nc(-c2ccccc2OC)no1	0	0	9.2µM	0	16.4µM
CCc1nc2c(OCC3CCCCC3)cccn2c1N(C)C(=O)c1ccc(OC)cc1	?	-	18µM	?	18µM
O=C(Nc1ccccc1N1CCCCC1)c1cccc(OC(F)F)c1	0	0	?	0	?
O=c1c[n+]([O-])c2ccccc2n1OCc1c(F)cccc1F	?	0	21µM	?	13µM
CCCCN1C(=O)C(CC(=O)NCC)SC1=Nc1ccccc1 (centres undefined)	0	0	0	0	0
COc1cccc(CNC(=O)Cn2ccc3cc(S(=O)(=O)N4CCCCCC4)ccc32)c1OC	0	0	?	0	?
CCC(C)CCN1C(Nc2ccccc2)=NC[C@@H]1CC(C)C (some centres undefined)	0	0	16µM	0	16µM
CCc1c(C)c2cc3c(c(C)c2oc1=O)OCN(CCc1ccccc1F)C3	-	-	16.4µM	-	13µM
C/C(=N/NS(=O)(=O)c1ccc(CC(C)C)cc1)c1ccncc1	0	0	?	0	?
CN1CCc2c(OCC(=O)N3CCC(Cc4ccccc4)CC3)cccc2C1=O	0	?	18µM	0	21µM
COC(=O)c1ccc(OS(=O)(=O)c2ccc(NC(C)=O)cc2)cc1	0	0	?	0	12µM
Cc1ccc2nc(C(C)(C)C)c(Cc3cccc(Cl)c3)n2c1	16µM	0	18µM	?	16µM
Cc1ccccc1CN1C(=O)c2ccccc2Sc2ccc(C(=O)NCc3cccs3)cc21	-	-	23µM	-	23µM
O=S(=O)(c1ccccc1)c1nc(-c2ccc(F)cc2)oc1N1CCCCCC1	-	-	15µM	-	18µM
O=C1[C@@H]2Cc3c([nH]c4ccccc34)C(c3ccccc3)N2C(=O)CN1CCO (some centres undefined)	0	0	0	0	0
O=C(Cn1cc[n+](Cc2ccccc2)c1)c1ccc([N+](=O)[O-])cc1	?	-72	2.6µM	0	3.7µM
COc1ccc(CNC(=O)CC2C[C@H](C(=O)N3CCCCC3)[C@@]3(C)c4[nH]c5ccccc5c4CCN3C2=O)cc1OC (some centres undefined)	0	0	?	0	?
O=C(NNc1c(F)c(F)cc(F)c1F)c1cc2ccccc2oc1=O	0	0	0	0	0
CC(=O)NC(C)(c1ccccc1)c1nc(-c2ccc(N(C)C)cc2)cs1 (centres undefined)	0	0	23µM	?	16µM
CCC(=O)Nc1cccc(-n2nnnc2SCC(=O)c2ccc(C)c(C)c2)c1	0	-91.8	?	?	?
SMILES	HT1080NT lethal	IL1B secr inh	TDP1 cell noCPT	HT1080 IDH1KD tx	DT40 TDP1 CPT
COc1ccccc1N1CCN(c2ccc3c(c2)S(=O)(=O)c2cccc(C(=O)NCc4ccc(F)cc4)c2C3=O)CC1	0	0	2.6µM	0	?
O=C(Cc1ccccc1)NC(NC(=S)Nc1cc(Cl)ccc1Cl)C(Cl)(Cl)Cl (centres undefined)	0	0	23µM	0	0
COc1ccc(NS(=O)(=O)c2ccc(-n3cnnn3)cc2)cc1OC	?	0	9.2µM	0	16µM
COc1cccc(C(=O)Nc2cccc(-c3nnc(-c4ccccc4)o3)c2)c1	0	0	18.4µM	0	?
CCOC(=O)c1ccc(NC(=O)c2sc3nc(N4CCOCC4)c4c(c3c2N)CCCC4)cc1	0	0	16.4µM	0	?
Cc1ccc(C)c(NC(=O)CN(C)C(=O)[C@@H](NC(=O)c2ccc(C(C)(C)C)cc2)C(C)C)c1	0	0	18.4µM	0	23.1µM
CC1(C(=O)NS(=O)(=O)Cc2ccccc2C(F)(F)F)CCN1C(=O)c1ccccc1 (centres undefined)	0	0	0	0	0
N#Cc1ccc(-c2csc(NC(=O)/C=C/c3cccs3)n2)cc1	0	0	10µM	0	13µM
Cn1cnc(S(=O)(=O)N2CCC(C(=O)Nc3ccc(F)cc3F)CC2)c1	-	-	0	-	0
CC[C@@]1(C(=O)OC)N[C@H](CN(C)C(=O)COc2ccccc2)[C@@H]2C(=O)N(Cc3ccccc3)C(=O)[C@@H]21	0	0	0	0	0
CCN(CC)CCCN(C(=O)c1ccccc1C)c1nc(-c2ccc(OC)cc2)cs1	0	0	23µM	0	?
CCN(CCO)c1ncnc2onc(-c3ccc(F)cc3)c12	0	0	0	0	0
CC(=O)c1c(CC(=O)O)[nH]n(-c2nc3ccccc3s2)c1=O	10µM	0	?	10µM	?
CN1C(=O)/C(=N/OC(=O)c2ccccc2)c2ccccc21	0	0	11.6µM	0	7.31µM
COc1ccc(-c2nc3ccc(C)cn3c2Cc2ccc(C)cc2)cc1OC	0	0	15µM	0	23µM
CC(=O)Nc1ccc(S(=O)(=O)Nc2cc(C)c(-n3nc4ccccc4n3)cc2O)cc1	0	0	?	0	?
COc1cccc(CNC(=O)c2cc(=O)[nH]c3ccc(S(=O)(=O)N4CCCC4)cc23)c1	-	-	0	-	0
COc1ccccc1CN(C)C(=O)c1cccc(S(=O)(=O)N2CCN(Cc3ccccc3)CC2)c1	0	-54	?	0	?
OC[C@H]1O[C@@H](n2cnc3c(NC4CCCC4)ncnc32)[C@H](O)[C@@H]1O	?	0	0	0	0
C/C(=C/c1ccccc1)C(=O)N1CCC(C)CC1	0	?	0	0	0
C[C@@H](Cc1ccccc1)Nc1ncnc2c1ncn2[C@@H]1O[C@H](CO)[C@@H](O)[C@H]1O	-	-	0	-	0
Cc1c(C(=O)Nc2cccc(-c3nc4ccccc4s3)c2)oc2ccccc12	-	-	18µM	-	16µM
COc1ccc(NS(=O)(=O)c2cc([N+](=O)[O-])ccc2NN=Cc2ccccc2OCC(=O)O)cc1	0	0	0	0	0
CCOC(=O)c1ccc(NC(=O)c2cc3sccc3n2Cc2ccc(Cl)cc2)cc1	-	-	18µM	-	21µM
CCOC(=O)Cc1cc(=O)n2[nH]c(C)c(-c3ccc(Cl)cc3)c2n1	?	0	11.2µM	?	16.4µM
Cc1ccc(Oc2cc(NN3CCCCC3)c([N+](=O)[O-])cc2[N+](=O)[O-])c(Cl)c1	0	0	?	0	?
Cc1ccc2nc(-c3ccc(SCC(=O)Nc4ccc5c(c4)OCCO5)nc3)[nH]c2c1	0	0	0	0	?
Cc1cccc(S(=O)(=O)NC(=O)C2(C)CCN2C(=O)C/C=C/c2ccccc2)c1 (centres undefined)	0	0	0	0	0
